From PubChem BioAssay
Calls of active or inactive are those of the source. How the calls were made is not given here.

experiment: inhibitors of Cryptococcus chitosan production, flow cytometry, Cibacron Brilliant Red staining (AID 1347148); conditions: Cryptococcus neoformans chitosan, hits give low values; at 10 µM unless noted;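 further: compound exposure lasted three days at 37 degrees C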

Fold fluorescence, inactive:
Nc1ncnc2c1ncn2[C@@H]1CCCO1 2.55 [at 243.6 µM]
COc1cc2c3cc1Oc1c(OC)c(OC)cc4c1[C@H](Cc1ccc(OC(=O)c5ccc([N+](=O)[O-])cc5)c(c1)Oc1ccc(cc1)C[C@H]3N(C)CC2)N(C)CC4 5.83 [at 66 µM]
CC[C@H](C)[C@H](N)C(=O)N[C@@H](CC(N)=O)C(=O)N[C@@H](CC(C)C)C(=O)N[C@@H](CCCCN)C(=O)N[C@@H](C)C(=O)N[C@@H](CC(C)C)C(=O)N[C@@H](C)C(=O)N[C@@H](C)C(=O)N[C@@H](CC(C)C)C(=O)N[C@@H](C)C(=O)N[C@@H](CCCCN)C(=O)N[C@@H](CCCCN)C(=O)N[C@H](C(=O)N[C@@H](CC(C)C)C(N)=O)[C@@H](C)CC 3.8 [at 33.8 µM]
CCCCCCCC/C=C\CCCCCCCCOC[C@@H](COP(=O)([O-])OCC[N+](C)(C)C)OC(C)=O 3.92
CC(C)=CCC(O)C1=CC(=O)c2c(O)ccc(O)c2C1=O (stereo not drawn) 6.4 [at 173.4 µM]
CC(=O)OCO[C@H](c1ccc2ccccc2c1)P(=O)(OCOC(C)=O)OCOC(C)=O 4.04 [at 110 µM]
C=C(C)[C@H]1CC[C@@]2(C(=O)O)CC[C@@]3(C)[C@@H](CC[C@H]4[C@]5(C)CC[C@@H](O)C(C)(C)[C@H]5CC[C@@]43C)[C@H]12 3.34 [at 109.5 µM]
COc1ccc(CC(N)C(=O)N[C@@H]2[C@H](O)[C@@H](n3cnc4c(N(C)C)ncnc43)O[C@H]2CO)cc1 (stereo partly drawn) 4.82 [at 106 µM]
